Screens deposited in PubChem BioAssay by National Center for Advancing Translational Sciences (NCATS).
Most compounds without a hit are left out; they make up all but 11% or so of the library.
GoLoco inh red: inhibitors of human Gai1-RGS12 GoLoco interaction (red fluorophore); Gai1:RGS12 GoLoco peptide FP, rhodamine, 10 min; Potency, µM (highest dose often 61.6 µM), without a hit: at the highest dose activity, negative = inhibition, hits mostly inhibitors; 0.44% of 230,000 active; active means well fitted inhibition curve with a large enough effect, not every such curve was filed as active; inactive means no such curve, though single readings can be large or run the other way; further: potency means the concentration at half of the fitted maximal effect; on the % scale 0 is the no-effect control and ±100 the full control effect; nearly all actives have a fitted effect of over 30% in size
Target sequence (P63096 whole entry, looked up): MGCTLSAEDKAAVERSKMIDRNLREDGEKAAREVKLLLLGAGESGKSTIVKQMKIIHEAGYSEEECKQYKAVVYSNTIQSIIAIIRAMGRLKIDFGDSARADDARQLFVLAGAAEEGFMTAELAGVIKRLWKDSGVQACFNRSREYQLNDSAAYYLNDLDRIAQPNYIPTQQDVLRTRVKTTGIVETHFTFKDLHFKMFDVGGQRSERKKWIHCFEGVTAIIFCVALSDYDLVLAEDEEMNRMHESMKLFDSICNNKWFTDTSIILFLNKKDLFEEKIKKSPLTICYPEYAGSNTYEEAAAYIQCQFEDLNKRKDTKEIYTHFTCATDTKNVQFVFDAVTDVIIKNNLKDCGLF
ALDH1A1 block: blocks purified human ALDH1A1 activity. Purified ALDH1A1, NADH fluorescence, propionaldehyde substrate. Potency, µM (series often up to 75.3 µM), without a hit: at the top dose activity, negative = inhibition, actives largely listed as inhibitors. 7.3% of 220,000 active;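 further: potency means the concentration at half of the fitted maximal effect; plate controls were no enzyme wells and a reference inhibitor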
HPGD inh: blocks human HPGD enzyme activity; 4.3% of 150,000 active; purified HPGD, NADH fluorescence kinetic, PGE2 substrate; Potency, µM, for the others: at the highest dose activity change, negative = inhibition, usual class: inhibitors; further: potency means the concentration at half of the fitted maximal effect; on the % scale 0 is the no-effect control and ±100 the full control effect
Target sequence (P15428 whole entry, looked up): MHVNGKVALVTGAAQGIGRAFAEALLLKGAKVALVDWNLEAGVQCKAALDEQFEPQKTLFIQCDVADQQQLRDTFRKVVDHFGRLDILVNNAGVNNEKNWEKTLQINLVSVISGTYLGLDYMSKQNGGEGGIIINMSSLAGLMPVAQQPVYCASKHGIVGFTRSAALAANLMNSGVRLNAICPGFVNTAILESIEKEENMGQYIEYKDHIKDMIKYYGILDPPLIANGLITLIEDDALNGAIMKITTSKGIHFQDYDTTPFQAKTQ
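NADH formation kinetics: reaction with 30 uM PGE2 and 1 mM NAD+ (final), 20 nM enzyme, Tris-HCl pH 8 with Tween 20, after 15 min compound preincubation at room temperature. Fluorescence change, last versus first of five reads.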
PNC assembly inh: perinucleolar compartment assembly inhibition; PC3M PTB-GFP, PNC prevalence imaging, 16 h; hits give low values; activity change (PNC), negative = inhibition, % at 10 µM; 3.1% of 140,000 active;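 active means readout at or below -70, meaning at least 70% loss of cells showing the perinucleolar compartment, a nuclear body marking cancer cells; inconclusive means readout between -30 and a set limit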;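 further: plate controls were DMSO wells for no effect and camptothecin positive control wells for full effect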
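PC3M cells stably expressing PTB-GFP, 750–1000 cells/well, treated 16 h at 37 °C with compound (23 nl of library stock), in duplicate. After paraformaldehyde fixation and Hoechst stain, imaged at 20x; PNC prevalence scored by image analysis.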
HTT aggregate: mutant huntingtin aggregation inhibition. PC12 HttQ103-GFP aggregates, Acumen cytometry, 40 h. AID 1688. 1.1% of 220,000 active. Potency, µM (top dose mostly 46.1 µM), inactives show top-dose activity change, negative = inhibition, most hits filed as inhibitors; active means well fitted curve in the direction sought with a large enough effect; inconclusive means small, poorly fitted or top-dose-only effect, or another doubt; inactive means no such curve, though single readings can be large; an effect the other way counts as inactive or inconclusive; further: potency means the concentration at half of the fitted maximal effect; on the % scale 0 is the no-effect control and ±100 the full control effect; nearly all actives have a fitted effect of over 60% in size
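Read-out: GFP aggregate count by laser scanning cytometer (488 nm excitation, 500-530 nm emission, 1–25 µm objects >6 SD above background). Cells: PC12, inducible HTTex1-Q103-GFP, 100 nM tebufenozide; compounds titrated.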
HTT cytoprotect: protects HTT-Q103 PC12 cells, measured by ATP; Potency, µM (highest dose often 56.4 µM), for the others: cytoprotection (ATP increase), usual class: activators; PC12 HTT-Q103 induced, cytoprotection, ATP luminescence, 40 h; 0.14% of 230,000 active; active means well fitted curve in the direction sought with a large enough effect; inconclusive means small, poorly fitted or top-dose-only effect, or another doubt; inactive means no such curve, though single readings can be large; an effect the other way counts as inactive or inconclusive; further: potency means the concentration at half of the fitted maximal effect; % of control where 0% means no effect; nearly all actives have a fitted effect of over 45% in size
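Rat PC12, Q103 Htt exon1-GFP fusion, ecdysone promoter; tebufenozide inducer 100 nM final; compound titration; qHTS, 1500 cells/well; ATPlite luminescent read.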
The depositor's hits bear a star; u = inconclusive; x = no result shown; ! = not confirmed by another sample; [ ] = another dose, or the depositor's remark. Unless noted, the call rests on the fitted dose curve; in most records, active means well fitted inhibition curve with a large enough effect (not every such curve was filed as active); inconclusive means small, poorly fitted or top-dose-only effect, or another doubt; inactive means no such curve, though single readings can be large or run the other way.

SMILES	GoLoco inh red	ALDH1A1 block	HPGD inh	PNC assembly inh	HTT aggregate	HTT cytoprotect
CCN(CC)S(=O)(=O)c1ccc(N2CCOCC2)c(NC(=O)c2c3c(nc4ccccc24)CCC3)c1	5%	6.3µM*	-1%	-26	7%	-7%[10 µM]
CC1CCN(C(=O)/C=C/c2ccc(C(C)(C)C)cc2)CC1	11%	5%	16µM*	27	-22%	x
CN(N)c1nc(-c2ccccc2)nnc1C(F)(F)F	-6%	13%	-3%	-4	-10%	-3%
CCCCCCCCOc1ccccc1C(=O)Nc1ccc(C(=O)OCC[N+](C)(CC)CC)cc1	x	x	x	x	-36%	-68%
COc1ccc(-c2c(N)nnc3c2[nH]c2ccccc23)cc1OC	x	-7%	x	13	-14%	-1%
COc1ccc(C2C(=O)N(CCc3ccccc3)CC(=O)N2C2CCCCC2)cc1 (configuration not stated)	4%	u	-5%	31	8%	-6%
Cc1oc(=O)c(NC(=O)c2ccccc2)cc1C(=O)c1ccccc1	-1%	18µM*	-15%	25	u	u
Cc1ccc([N+](=O)[O-])cc1S(=O)(=O)N(C)C	10%	32µM*!	5%	x	x	-54%
Cc1ccc(C(=O)/C=C/c2ccc(-c3ccc(C)cc3)o2)cc1	97%	0.71µM*	7.1µM*	-24	-14%	-5%[10 µM]
OC[C@@H]1O[C@@H](n2cnc3c(NC4CCCCC4)ncnc32)[C@@H](O)[C@H]1O	x	x	x	x	x	-33%[1.9 µM]
COc1ccc2nc(SCC(=O)N3CCCCC3)c(C#N)cc2c1	14%	u	x	x	13%[9.22 µM]	15%[10 µM]
CCCCCCCC1=Cc2ccc(F)cc2C(C(C(C)=O)C(=O)OC)N1C(=O)OC (configuration not stated)	1%	14%	-5%	x	x	0%
Cc1cccc(-c2nc(CSCC(=O)N3CCN(Cc4ccc5c(c4)OCO5)CC3)c(C)o2)c1	1%	u	-27%	5	10µM*	-1%[10 µM]
CC(C)NC(=O)NC(=O)COC(=O)c1ncc(Cl)c(Cl)c1Cl	6%	-1%	x	x	4%	-21%
O=C1NC(=O)/C(=C\c2cn(Cc3ccccc3F)c3ccccc23)N1	-23%	14µM*	x	x	-14%	-16%
CCOC(=O)c1sc(N2N=C(C)/C(=C\c3ccc(OCC(=O)OC)cc3)C2=O)nc1C	5%	14µM*	28µM*	12	24%	21%[10 µM]
O=S(=O)(NCC(c1cccnc1)N1CCN(c2ccccc2)CC1)c1cccs1 (configuration not stated)	6%	2.5µM*	-11%	u	7%	8%[10 µM]
Cc1csc(=Nc2ccccc2)n1Cc1ccco1	3%	15µM*	x	x	5%	-15%
Cc1noc(C)c1COc1ccc(C(=O)NCC2CCCO2)cc1 (configuration not stated)	10%	-4%	u	43	4%	-8%
Cc1cccc(NNC(N)=S)c1C	-2%	13µM*	x	x	-5%[9.22 µM]	7%[10 µM]
CC(C)Cn1c(C(C)C)nc([N+](=O)[O-])c1Sc1ccc(Cl)cn1	1%	22µM*	-22%	u	26%	14%[10 µM]
Cc1cc2[nH]c(=S)[nH]c2cc1C	-10%	28µM*	14µM*	u	-4%	32%[10 µM]
CC(C)(C)NC(=O)CSc1nc2ccc(NC(=O)CSc3nnc(N)s3)cc2s1	-63%	-2%	32µM*	u	u	x
CCn1c(-c2ccc(F)cc2)cnc1SCC(=O)N1CCCCC1C (configuration not stated)	10%	u	-13%	13	-6%	-9%
Cn1c(CSCc2ccc(Cl)cc2)n[nH]c1=S	12%	-6%	x	x	13%[9.22 µM]	-27%
SMILES	GoLoco inh red	ALDH1A1 block	HPGD inh	PNC assembly inh	HTT aggregate	HTT cytoprotect
CCc1ccc(NC(=S)Nc2ccc3cn[nH]c3c2)cc1	0%	u	-7%	11	3%	x
Cc1nn(C)c(C)c1CS(=O)(=O)c1ccccc1	0%	u	x	x	-2%	-48%
CSc1nc2ncc(C(=O)O)c(N)n2n1	2%	0%	x	x	-19%	18%
COc1cc(NC(=S)N2CCN(C(c3ccccc3)c3ccccc3)CC2)cc(OC)c1	2%	1%	-18%	8	-9%	13%[10 µM]
NC[C@H]1O[C@H](n2cnc3c(N)ncnc32)C[C@@H]1O	1%[14.2 µM]	-6%[13.5 µM]	-11%	x	x	-5%[10 µM]
O=C(c1cnccn1)N1CCC2(CC1)CN(Cc1nccs1)C2	8%	5%	-8%	x	x	-5%
COc1cc(NS(=O)(=O)c2ccc(N/C=C(\C#N)c3nc4cc(Cl)ccc4o3)cc2)nc(OC)n1	55%	9%	28µM*	u	u	14%
Cc1sc(NC(=S)NC(=O)CCc2ccccc2)c(C(N)=O)c1C	8%	u	-15%	-121*	u	-69%[10 µM]
O=C(NC1CCCCC1NC(=O)c1cccs1)c1cccs1 (configuration not stated)	-6%	9%	-8%	38	7%	4%[0.074 µM]
COc1ccc(NC(=O)CC2C(=O)N(C)C(=S)N2CCc2ccccc2F)cc1 (configuration not stated)	5%	4µM*	x	x	3%	8%
NC(=O)COC(=O)CCSc1ccc(Cl)cc1	8%	15%	x	x	u	14µM*
O=C(CSc1ccsc1[N+](=O)[O-])NCc1ccccc1	14%	3.2µM*	x	x	-9%[9.22 µM]	-19%[10 µM]
Cc1cc(C)cc(Oc2ccccc2/C=C\C(=O)O)c1	0%	3%	-5%	-86*	5%	-11%[10 µM]
CC/C=C\C/C=C\C/C=C\C/C=C\C/C=C\C/C=C\CCC(=O)NCCO	3%	u	-6%	x	x	-2%
CN(C)S(=O)(=O)Oc1cccc(C(=O)Nc2ccc(Cl)c(Cl)c2)c1	-3%	13µM*	-14%	33	13µM*	-46%
S=C1NC2=C(CCCC2=C2SCCS2)C(c2ccccc2)N1 (configuration not stated)	8%	0.35µM*	x	x	3%	-26%
COC(=O)c1ccc(C(=O)NCCCCO)cc1	3%	8%	x	x	-3%	-28%
c1ccc(CCN=C2CCCc3c2[nH]c2ccccc32)cc1	-5%	x	x	x	-15%[9.22 µM]	-11%[10 µM]
CN1CCC[C@@H](CC2c3ccccc3Sc3ccccc32)C1	10%[21.6 µM]	8%[20.9 µM]	-2%	x	-38%[20.6 µM]	-23%[40.3 µM]
CC(C)CN1C(=O)/C(=C(/C#N)C(=O)NC2CCCCC2)c2ccccc21	-6%	5µM*	x	x	6%	6%[10 µM]
Cc1noc(C)c1-c1cc(N(C)C)ncn1	5%	7%	-13%	x	x	0%
